Screening data deposited in PubChem by National Center for Advancing Translational Sciences (NCATS).
NS1 function inh – influenza NS1 inhibition; Potency, µM (top dose mostly 46.1 µM); 270,000 compounds, 0.4% hits; AID 2326; calls by dose curve; note: actives are rising curves; nearly all actives have a fitted effect of over 50% in size
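S. cerevisiae expressing influenza A NS1, grown in glucose, washed, then diluted 1:100 into pH 6.0 -URA galactose medium with 23 nl compound. Growth recovery read as OD600; NS1-free strain serves as control.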
Shiga toxin inh – inhibitors of Shiga toxin in Vero cells; Vero cells, Shiga toxin protein synthesis inhibition reporter; inhibition, % at 38.7 µM; 290,000 compounds, 9.2% hits; in the data active = inhibition mostly above about 28%, no sharp cut-off; inactive = mostly below about 43%
Pf growth 96h – P. falciparum growth inhibition at 96 hour, primary screen for plastid delayed-death inhibitors. Potency, µM (doses to about 28.7 µM), most hits filed as inhibitors. 320,000 compounds, 6.9% hits. P. falciparum luciferase reporter growth, 96 h
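P. falciparum expressing integrated firefly luciferase grown in erythrocytes (2% hematocrit, 0.05% parasitemia final) with compounds for 96 hours at 37 C, 5% CO2. Growth inhibition read as loss of luminescence after adding luciferase detection reagent.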
Cycloheximide cs – counter-screen for Shiga toxin inhibitors: cycloheximide protein synthesis inhibition | cell reporter, cycloheximide protein synthesis inhibition counterscreen | max response, % | 300,000 compounds, 12% hits | AID 2314; in the data active = max response mostly above about 13%, no sharp cut-off; inactive = mostly below about 14%; note: read at 38.3 µM for the half of the compounds with a filed dose
Pf growth 48h – P. falciparum growth inhibition at 48 hours (one generation); 310,000 compounds, 5.9% hits; P. falciparum luciferase growth in erythrocytes, 48 h; Potency, µM (doses to about 28.7 µM), actives largely listed as inhibitors
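A one-generation exposure of luciferase-tagged malaria parasites in RPMI 1640/Albumax erythrocyte culture, 37 C and 5% CO2. Inhibition is inferred from decreased luminescence after adding detection reagent.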
Numbers stand for hits; - = inactive; ? = inconclusive; . = no result shown; [ ] = dose if it differs, or a comment. The list is not random: actives were taken first. Their share in the collection is about 21%. Unless noted, calls come from the whole dose curve; as a rule, active = well fitted inhibition curve with a large enough effect; inconclusive = small, poorly fitted or top-dose-only effect, or another doubt; inactive = no such curve, though single readings can be large or run the other way.

SMILES | NS1 function inh | Shiga toxin inh | Pf growth 96h | Cycloheximide cs | Pf growth 48h
O=C(c1ccccc1)N1CCN(C(=O)c2cc3ccccc3oc2=O)CC1 | - | - | - | - | -
COc1ccc(OC)c(NC(=O)C2CCN(c3ncccn3)CC2)c1 | - | - | - | - | -
COc1ccc(-c2cc(=O)c3c(OC)c(OC)c(OC)cc3o2)cc1 | - | - | 11.7µM | - | ?
COc1cc(-c2cc(=O)c3c(O)c(OC)c(OC)cc3o2)cc(OC)c1O | - | - | - | - | ?
COC(=O)C(CC(C)C)NC(=O)C(N)Cc1ccccc1 (centres undefined) | - | - | - | - | -
COc1ccc([N+](=O)[O-])cc1NC(=S)Nc1ccccc1 | - | - | - | - | .
O=C(N/N=C/C=C/c1ccccc1)c1cnccn1 | - | - | - | 12.7 | .
Cc1cc(NC(=O)COC(=O)C2COc3ccccc3O2)no1 (centres undefined) | - | - | 10.4µM | - | -
Cc1ccc(NS(=O)(=O)c2ccc(C3CCCCC3)cc2)cc1 | - | - | - | - | -
COc1cc(/C=N/NC(=O)c2cccnc2)ccc1OS(=O)(=O)c1ccc(C)cc1 | - | - | - | - | -
COc1ccc(N=c2cc(-c3ccc(O)cc3)oc3ccccc23)cc1 | - | 12.2 | ? | 41.6 | 3.29µM
COC(=O)c1ccc(COC(=O)c2ccc(CO)cc2)o1 | - | - | - | - | -
Cn1ncc(Br)c1NC(=O)CSc1ccc(Cl)cc1 | - | - | - | - | -
O=C(N/N=C1\CC2CC=CC12)c1ccc(O)cc1 (centres undefined) | . | 51.0 | ? | 29.8 | -
CCCn1c(O)c(N=Nc2ccc3ccccc3n2)c2ccccc21 | - | 41.5 | - | 30.3 | -
O=C(Nc1nnc(S(=O)(=O)N2CCCCC2)s1)c1ccc(Cl)cc1 | - | - | - | - | -
COc1ccc(-c2cc(=Nc3ccccc3)c3cc(C)ccc3o2)cc1 | - | 96.6 | - | 86.5 | -
N#CCCN(Cc1ccccc1)S(=O)(=O)c1cccs1 | - | - | - | - | -
Clc1cccc(CN2CCc3c([nH]c4ccccc34)C2)c1Cl | - | - | ? | - | 1.85µM
Cc1ccc(C(=S)N2CCN(Cc3ccccc3)CC2)s1 | . | - | - | - | -
CCCCNc1c(C(=O)OCC)c(C)nc2c1cnn2CC | - | . | 15.1µM | . | ?
O=[N+]([O-])c1ccc(-c2ccc(/C=N/Nc3nc(N4CCCCC4)nc(N4CCCCC4)n3)o2)cc1 | - | - | - | - | ?
CCOC(=O)Cn1c(=O)c(-c2cc(Br)ccc2N)nc2ccccc21 | - | - | - | - | -
C/C(O)=C(\N=Nc1cc(C)ccc1O)C(N)=O | - | - | - | - | -
COC(=O)C1=C(c2cccc(OCc3ccccc3)c2)C[C@@H]2CC[C@H]1N2C(=O)NCCN1CCOCC1 | . | . | 5.2µM | . | ?
SMILES | NS1 function inh | Shiga toxin inh | Pf growth 96h | Cycloheximide cs | Pf growth 48h
CCOC(=O)c1cc2c(ccn2-c2ccc(F)cc2)n1CC(=O)N(CC)CC | - | - | - | - | ?
NC(=O)CSc1nnc(-c2ccccn2)n1N | - | - | - | - | -
S=c1nccc(-c2ccc3c(c2)CCO3)[nH]1 | - | - | - | - | -
CCOc1cccc(SCc2noc(C(=O)NCC3CCCO3)c2C(=O)O)c1 (centres undefined) | - | - | - | - | -
COc1ccc(/C=N/NC(=O)c2cccnc2)cc1CN1CCc2ccccc2C1 | - | - | 10µM | - | 10µM
Cc1ccc(N2C(=O)CC(Sc3ncccn3)C2=O)cc1C (centres undefined) | - | - | - | - | -
COc1cc(NC(C)CCc2ccccc2)cc(OC)c1OC (centres undefined) | ? | - | 3.7µM | - | -
CC(C)CCOc1ccc(/C=N/N2C(=O)CSC2=S)cc1 | - | - | - | - | -
COc1cc(OC)c(C(=O)O/N=C(\N)c2ccccc2)cc1OC | - | 48.3 | - | 29.1 | ?
COc1ccc(C2N(C(=O)CN3CCCC3)CCCN2S(=O)(=O)c2ccccc2)cc1 (centres undefined) | ? | - | ? | - | 5.22µM
COc1ccc(CCC(C)Nc2ccccc2F)cc1 (centres undefined) | - | - | ? | - | -
O=C(Cc1ccc(Br)cc1)N1CCCCCC1 | - | 60.3 | - | 46.5 | -
CCN(CC(=O)NCc1cccs1)C(=O)/C=C/c1ccc(Cl)c(Cl)c1 | . | . | - | . | -
O=C(Nc1ccccc1)OC(CN1CCCCC1)C(F)(F)F (centres undefined) | - | - | - | - | -
O=C(CSc1nc2c(c(=O)n1-c1ccccc1)SCC2)NCC1CCCO1 (centres undefined) | - | - | - | - | -
c1cnn(-c2nc(N3CCOCC3)nc(N3CCOCC3)n2)c1 | - | - | - | - | -
O=C(O)c1cc(N/N=C2/CC(c3ccccc3)Oc3ccccc32)ccc1Cl (centres undefined) | - | 54.2 | - | 40.2 | -
O=C(/C=C/c1ccc(-c2ccccc2[N+](=O)[O-])o1)c1ccco1 | . | 113 | - | 37 | -
Cc1nnc(SCC(=O)Nc2ccc3c(c2)OCCO3)n1CC1CCCO1 (centres undefined) | - | 30 | - | 7.4 | -
CCOc1ccc(C2=C(C=C(C#N)C#N)C(c3ccccc3)c3ccccc3O2)cc1 (centres undefined) | - | - | - | - | 3.7µM
Cc1ncoc1C(=O)Nc1nccs1 | - | - | - | - | -
CCN(CC)CCSc1nnc2c3ccccc3n(Cc3ccccc3)c2n1 | - | - | ? | - | 5.22µM
COc1cccc(/C=C2\SC(=O)N(CCC(=O)NCCCn3ccnc3)C2=O)c1 | - | - | - | - | -
Cc1ccc(-c2cccc(NC(=O)C3C(C(=O)O)[C@@H]4C=C[C@H]3C4)c2)o1 (some centres undefined) | - | 33 | - | - | -
CC(/C=C/c1ccccc1)=N\NC(=O)c1cc(C)[nH]n1 | . | - | ? | 36.1 | -
SMILES | NS1 function inh | Shiga toxin inh | Pf growth 96h | Cycloheximide cs | Pf growth 48h
O=c1nc(/C=C/c2ccc(O)c(O)c2)oc2ccccc12 | - | - | - | 25 | -
COc1ccc2cc(C(=O)N3CCC(Cc4ccccc4)CC3)[nH]c2c1 | - | - | - | - | -
Cc1ncoc1C(=O)NC1CC(C)(C)Cc2c1cnn2-c1ccc(F)cc1 (centres undefined) | - | - | - | - | -
CCOC(=O)c1ccc(NC(=S)N(CCCN2CCN(CC)CC2)Cc2cccs2)cc1 | ? | - | - | - | 8.3µM
CCOC(=O)Cc1csc(NC(=O)CSc2nnc(C3CC3)n2C)n1 | - | - | 13.1µM | - | -
O=c1ccc(-c2ccc(S(=O)(=O)NCC3CCN(Cc4ccccc4F)CC3)s2)n[nH]1 | - | - | 2.9µM | - | ?
CC(NC(=O)c1ccco1)C(c1cccs1)N1CCN(c2ccccc2F)CC1 (centres undefined) | - | - | . | - | ?
Cc1ccc(CCC(=O)Nc2ccc(CC(=O)O)cc2)o1 | ? | - | - | - | -
CSc1ccc(C(=O)C2CCCN(C(=O)CN3CCOC3=O)C2)cc1 (centres undefined) | - | - | - | - | -
